From publication PMC12136788
Over roughly 24,000 sequences, “enrichment r” has its median near 0.99; the highest 2% begin near 3.7. These entries were drawn from the full list.

T1: UNK ZnF1-3 (human, UniProt Q9C0B0 31-174)
T1 sequence: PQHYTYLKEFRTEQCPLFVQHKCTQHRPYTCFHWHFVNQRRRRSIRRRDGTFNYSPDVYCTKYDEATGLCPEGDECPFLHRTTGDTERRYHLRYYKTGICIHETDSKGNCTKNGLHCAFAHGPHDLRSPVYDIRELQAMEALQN

B1: chr9:35286173:35286174:+_ENSMUSG00000038119_ENSMUST00000042842|mus_hu|FALSE|FALSE (ssRNA)
RNA: GGGAGUUCUACAGUCCGACGAUCAGUGUUAUUGUUACUUGAUGGAAUGUACGUCCACUUUAGCAUGAUCUGAGUAUCGCUGACAGCCUCUGUGUAUGCAAUGUGAGGUCCAGUUAUUGGACGGCUGGAAAAGCGAUUGGGGAACAACAGAGGAUUGAGCAUCA
B2: chr1:39494564:39494565:+_ENSG00000168653_ENST00000372967|hu_hu|hu_hu_hu_mus_True|28_68 (ssRNA)
RNA: GGGAGUUCUACAGUCCGACGAUCAUGCAUUCGCCUCAUCGUUUUGUACCGAAGCAAGCACUCUUCGAAAUCAUCAUACUCUAUCUUGCACUCCUUUUUCGCCCGGGUAUAACCGAUCCCGUGUGCACACUCUAUCCACUCUUUCAACAGAGGAUUGAGCAUCA
B3: 3369786_3369906_1343_3pUTR_ENSMUSG00000025899_ENSMUST00000053407|mouse|control|control (ssRNA)
RNA: GGGAGUUCUACAGUCCGACGAUCAGUCCUUGUUGAUGCCAAGGUAUUUUCCAUUUCCACAUCCGAUAUCUGCCACUAUGGAACCACUUGGCAAAGCUUUCAGGAACUCUACUAUGCGUGGCCAUGGGCUAUGUCUUGUGCUGCCAACAGAGGAUUGAGCAUCA
B4: chr7:141450121:141450122:+_ENSG00000106028_ENST00000265304|hu_mus|hu_hu_hu_mus_True|68_88 (ssRNA)
RNA: GGGAGUUCUACAGUCCGACGAUCUCAUCCGUUCUAUGCCUUUUCUUUCGUCUGGUCACUCAGAAAUAUAAUAUUAUCAGCUAUGAUUGUUGUUGCUUGCCGCCUCACAUUGUUUUUAUCCAUGUACUCGCCAUAGUCCACUUUCAACAGAGGAUUGAGCAUCA
B5: 139369022_139369142_3059_CDS_ENSG00000148396_ENST00000313050|human|control|control (ssRNA)
RNA: GGGAGUUCUACAGUCCGACGAUCGUCAGAAUGGGACGGGUUGUACACGUUUACAGGAUUUUCCAAAGUCCUGCUUAAGGUAAAGUCUAGGGCUCCGUAAGUGUCUUCCUGAUGACUGGAAUGGUUUGCCUUAUUACCAUCAGGCAACAGAGGAUUGAGCAUCA
B6: chr1:109605286:109605287:-_ENSG00000197780_ENST00000461096|hu_mus|hu_hu_hu_mus_True|8_108 (ssRNA)
RNA: GGGAGUUCUACAGUCCGACGAUCAAGAACAAUAACAACAUUCAGUAACCUCUUUAAAUGCAAUUAUCCUUAUUAUAAGCUAAGCAGAAUAAUAAUUUAAUACCGUAAGUGAACUACACACAAAGCCGUGUAUUCAGAAAUGGUCAACAGAGGAUUGAGCAUCA
B7: 25140584_25140782_2291_CDS_ENSMUSG00000026965_ENSMUST00000028341|mouse|control|control (ssRNA)
RNA: GGGAGUUCUACAGUCCGACGAUCUGCCCAGAAGAGCAGUAGCUCCUCUUCCUUCUGGUCAGCCUGGGAGGCCAUGCCUGAGUCACUCUCAUCAUCACUGUCAAUCAGCACCAUGUUGUCCCUAUCCUGAGGCCGCUCUUCCUCCAACAGAGGAUUGAGCAUCA
B8: chr15:23003119:23003120:+_ENSG00000068793_ENST00000560848|hu_mus|FALSE|FALSE (ssRNA)
RNA: GGGAGUUCUACAGUCCGACGAUCUUAUAAAGUUAAGCUUUCAGAUCAAAAGUAGGUUCAGACAUAAUGGAAAAUAGCCCCUAAAAAUUUCAAUAUAGUUUACAUAAAGACAAACAUGCCAUCAGUUACUGGGAUGCUGUGAGCCAACAGAGGAUUGAGCAUCA
B9: chr11:60965468:60965469:-_ENSMUSG00000042506_ENSMUST00000041683|mus_mus|motif|central (ssRNA)
RNA: GGGAGUUCUACAGUCCGACGAUCCUAACCACAGUACAAUCAUUGGAUUUUUUUUCCCUCACGAUUUUUUAUUUCAAAGCGGUAAUAAAUGAAACAAACCACUUGUCAAAAAGAACAAUGAUUUUACACAAGGAAAAGCAUACACAACAGAGGAUUGAGCAUCA
B10: chr17:87833181:87833182:-_ENSMUSG00000036438_ENSMUST00000040440|perfect_dup|motif|central (ssRNA)
RNA: GGGAGUUCUACAGUCCGACGAUCCGGGCUUAGAUAUAGCCAGAGUAAGCCACAUGCAACAUGUUACUUCAUCAAUUUUCGGAAAUAAGGUUUAAGGACAAUGACAGUAAGAUAAGGGAAGAAAACAUGGAGGAAUGAAGUCCUCAACAGAGGAUUGAGCAUCA
B11: chr18:52893488:52893489:-_ENSG00000196628_ENST00000354452|hu_hu|hu_hu_hu_mus_True|8_18 (ssRNA)
RNA: GGGAGUUCUACAGUCCGACGAUCUAUUUAGACCAUUUCCGCGGAGUUAUGGCAUUUACUCAGUGCUGAUAGGUGGAAAAACUACUUCAACAGGGAUUUUUUUUUUCCUUAAUACAUGCCAAGAAUUGUGUGGCUGUAAAACAGCAACAGAGGAUUGAGCAUCA
B12: 137534387_137536831_709_CDS_ENSG00000094880_ENST00000394886|human|control|control (ssRNA)
RNA: GGGAGUUCUACAGUCCGACGAUCCUCCUCUAUCAACUGCAACUCUGUGUAUAUAUGAGCCAGAAAAAACUCUUUCAUCCAGGUGUCUGGCAAAGACAGGAACUUCAGCAUCUCUUUGUCUGUGAUCAGGUUACAGAGUUCUAACAACAGAGGAUUGAGCAUCA
B13: chr16:94651144:94651145:+_ENSMUSG00000040785_ENSMUST00000117648|mus_hu|mus_mus_mus_hu_True|68_108 (ssRNA)
RNA: GGGAGUUCUACAGUCCGACGAUCAUUCUCUUGGAUCAAGUGGCGAAUAACAUAGUCCACUGCUUCAUGGACAAAAUUUCUGCUAGAAAAACAGGUUGUAUAGUCUUCUGUGCUCAAAACUUUCCAAGAAAGCAAUUCUUUGAGCAACAGAGGAUUGAGCAUCA
B14: chr14:89307221:89307222:+_ENSG00000165533_ENST00000346301|hu_mus|hu_hu_hu_mus_False|58_98 (ssRNA)
RNA: GGGAGUUCUACAGUCCGACGAUCUCCUGUUUGGUUAGUUCCAGGGAGCUUCAAAGAUGUGCCAGGGCGUGGGACCUGAGCUAUAGCAUUUUCAUCCAGGAUCAUUUCAGCAAUUCCUUCCUGGUCCACAUCAAUUUCAUCUAUCAACAGAGGAUUGAGCAUCA
B15: chr3:179287964:179287965:+_ENSG00000136518_ENST00000429709|hu_hu|hu_hu_hu_mus_True|88_108 (ssRNA)
RNA: GGGAGUUCUACAGUCCGACGAUCCUUUAGAGGUGAAAUGGCCUCCAUAUUCUCCCUGGGCACGCGGAGGGCAUUGGUGUCUAUGUAGUAGGUGGGCCCGCCCUGCUUGCCUUUGUCACCAUCAAUCUCCAUCAUUGUACUUCCCAACAGAGGAUUGAGCAUCA
B16: chrX:71549400:71549401:+_ENSMUSG00000019087_ENSMUST00000019231|mus_hu|mus_mus_mus_hu_False|8_98 (ssRNA)
RNA: GGGAGUUCUACAGUCCGACGAUCGCAGUAGGAAGAGCAAACCUUUCCAGUCCAGUGCGCUGCAGGGUGGGAAAGCAACAACACGGACACCGUCCCACCCUCAACCCCCCCACUGGCACAGGGUCACAUCUGGGUCAUCAAAGACAACAGAGGAUUGAGCAUCA
B17: 120770645_120770765_141_5pUTR_ENSMUSG00000043207_ENSMUST00000058754|mouse|control|control (ssRNA)
RNA: GGGAGUUCUACAGUCCGACGAUCCUCAGCGACACGCGUCCCUCGGAGAGUGCCAGCGGUGUCACAACAAUACGGGUCCCUUCCGAGGGCUUCUUCAGACGCCCAUUCCCUCAGCUUUGCCAGAAGUGUCACAAAGACACGAUUCAACAGAGGAUUGAGCAUCA
B18: chr7:118215947:118215948:-_ENSMUSG00000005610_ENSMUST00000162415|mus_mus|FALSE|FALSE (ssRNA)
RNA: GGGAGUUCUACAGUCCGACGAUCGGUCCUUGCAAUAGACUGCCUCUGCUUGAGAACUUAGGAUGUAAUUAUUGCAUGCUGCUAAUAUUCUAUCUAAACAUUAAGGAUACUCCUAAAGUAUUUGAUGGUAGACUAUGAUUAAGACAACAGAGGAUUGAGCAUCA
B19: 78432385_78432637_487_CDS_ENSG00000162613_ENST00000370768|human|control|control (ssRNA)
RNA: GGGAGUUCUACAGUCCGACGAUCUUCAGGUGUUCCAGUUAACAUACAGGACCUUUCUGGAAGGCCACCACUGUCAGGAGCUAUCUGUAUUUUGCAUCCAGAUUCCUGUUGUAUGCGUGAGAUCUGUUCACCUCCUCUGCCAAUCAACAGAGGAUUGAGCAUCA
B20: chr8:35203877:35203878:-_ENSMUSG00000031513_ENSMUST00000033910|mus_hu|FALSE|FALSE (ssRNA)
RNA: GGGAGUUCUACAGUCCGACGAUCGGAAGGGCACAUCCAAGCAUCAAAAACAUCAGUCCGAUUGCUCCUCCAAAGGACAAACUAAUCAAAGCUUUGAUGCCUGCCAUGGCGGUGACGUCGCUCCUGGCUCCACGACCCGAGGCGCAACAGAGGAUUGAGCAUCA
B21: chr2:48026839:48026840:+_ENSG00000116062_ENST00000540021|hu_hu|hu_hu_hu_mus_False|38_108 (ssRNA)
RNA: GGGAGUUCUACAGUCCGACGAUCAUAGUGUGCCACUAGCGUCCUAAAUCUGGAACAGUGGCGGUCAUCCGAAAACUGGCCGAUGAAAAACUUGCCCAGUGAAGUAUCCACAAAGCAAACACCAUACACACGAGUGUGACCAGACAACAGAGGAUUGAGCAUCA
B22: chr16:46990815:46990816:-_ENSG00000069345_ENST00000563158|hu_hu|motif|central (ssRNA)
RNA: GGGAGUUCUACAGUCCGACGAUCUCAAAAUGAAGAUGUAAAGCUUUGUGGUUAGUUUAAAUUAUACACUCUGUAGAUACGGUACCAAUUUUAAAAGUUAUACAUAGACCAACAGAUGUCCCUCAGUUCAUCUGGAUUGAUAAGCAACAGAGGAUUGAGCAUCA

biological target: T1, UNK ZnF1-3; test: nsRBNS (natural sequence RNA bind-n-seq); RBNS binding buffer (assumed for nsRBNS): 25 mM Tris pH 7.5, 150 mM KCl, 3 mM MgCl2, 0.01% Triton X-100, 500 ug/ml BSA, 20 U/ml SUPERase-In, 4 C; UNK is unkempt and MSI1 is Musashi-1; names of the RNAs are library labels; protein concentration not given here; high values mean tight binding

Compared with B1, B2 is lower in binding signal: 1.04 enrichment R for the first, 0.701 enrichment R for the second.

Going from B3 to B4, the binding signal falls from 0.678 enrichment R to 0.541 enrichment R.

Going from B5 to B6, the binding signal rises from 0.675 enrichment R to 0.741 enrichment R.

First: B7
Second: B8
The binding signal of the first is lower: 1.06 enrichment R for the first, 2.11 enrichment R for the second.

First: B9
Second: B10
The binding signal of the first is lower: 0.852 enrichment R for the first, 2.55 enrichment R for the second.

Going from B11 to B12, the binding signal rises from 1.05 enrichment R to 1.71 enrichment R.

First: B13
Second: B14
The binding signal of the first is lower: 0.52 enrichment R for the first, 0.829 enrichment R for the second.

First: B15
Second: B16
The binding signal of the first is lower: 0.786 enrichment R for the first, 0.928 enrichment R for the second.

Going from B17 to B18, the binding signal rises from 0.703 enrichment R to 1.31 enrichment R.

First: B19
Second: B20
The binding signal of the first is lower: 0.709 enrichment R for the first, 2.82 enrichment R for the second.

Compared with B21, B22 is lower in binding signal: 1.07 enrichment R for the first, 0.61 enrichment R for the second.
